Hits are enriched below; roughly 3.5% of the tested compounds scored in any of these assays.
TEAD-YAP block – TEAD-YAP interaction inhibition; HEK-TIYL cells, TEAD-Gal4/YAP UAS-luciferase luminescence; inhibition, % at 9.12 µM; hit rate 1.4% among 640,000; in the data active means inhibition above about 32%
GPR151 activ – human GPR151 activation; Q8TDV0; PathHunter beta-arrestin GPR151 cells, luminescence; activation, % at 11.2 µM; hit rate 1% among 650,000; in the data active means activation above about 4.9%
FBW7 act – activators of human E3 ligase FBW7; Q969H0; AlphaScreen FBW7–phospho-cyclin E peptide binding, activator screen; hit rate 0.13% among 650,000; normalized activity (activation), % at 26.1 µM; in the data active means normalized activity above about 1.9%;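 further: purified mutant Fbw7 with reduced substrate affinity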
Target sequence (Q969H0 whole entry, looked up): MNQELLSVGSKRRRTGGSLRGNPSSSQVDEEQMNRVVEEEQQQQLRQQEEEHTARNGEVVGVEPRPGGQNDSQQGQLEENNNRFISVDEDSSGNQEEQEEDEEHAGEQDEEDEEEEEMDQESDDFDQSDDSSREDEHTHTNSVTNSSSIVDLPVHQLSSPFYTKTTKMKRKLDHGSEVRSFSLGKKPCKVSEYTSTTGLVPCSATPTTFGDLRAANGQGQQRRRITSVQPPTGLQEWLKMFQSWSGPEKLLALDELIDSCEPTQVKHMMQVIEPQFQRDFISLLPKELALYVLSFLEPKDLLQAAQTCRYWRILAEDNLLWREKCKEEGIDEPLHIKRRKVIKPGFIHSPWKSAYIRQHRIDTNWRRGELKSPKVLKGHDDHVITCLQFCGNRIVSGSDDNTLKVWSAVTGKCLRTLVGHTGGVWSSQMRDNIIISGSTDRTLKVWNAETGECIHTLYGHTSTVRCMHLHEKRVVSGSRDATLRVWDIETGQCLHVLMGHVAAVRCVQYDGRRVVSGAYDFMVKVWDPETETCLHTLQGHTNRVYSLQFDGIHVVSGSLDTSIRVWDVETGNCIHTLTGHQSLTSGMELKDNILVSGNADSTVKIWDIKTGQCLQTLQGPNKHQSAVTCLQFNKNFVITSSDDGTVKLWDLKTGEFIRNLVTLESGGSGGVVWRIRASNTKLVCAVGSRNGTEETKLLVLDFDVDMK
MITF inh – blocks human microphthalmia-associated transcription factor. inhibition, % at 2.6 µM. AID 1259374. AlphaScreen MITF homodimerization, bead proximity signal. hit rate 0.91% among 650,000; in the data active means inhibition above about 50%
Of the large screens only hits and unclear results are named; the others gave an inactive call.

O=C(Nc1nc(CN2CCc3ccccc3C2)cs1)c1ccc(F)cc1	TEAD-YAP block 32.0
OCc1ccc(-c2cnn3c(NCCc4cccnc4)ccnc23)cc1	none
COc1cccc(CNC(=O)c2cn(C)c3cc(-c4cn[nH]c4)ccc23)c1	none
COc1ccc(-c2nc3ccccc3c(=O)n2NCc2ccc(O)cc2)cc1OC	TEAD-YAP block 40.5
COc1ccc(S(=O)(=O)/N=C2/C=C(Nc3ccccc3OC)C(=O)c3ccccc32)cc1	MITF inh 57.2
COC(=O)c1ccc(/C=N\NC(=O)CNc2ccc(C)cc2)cc1	none
CCOc1ccc(NC(=O)c2cnn3ccccc23)cc1	TEAD-YAP block 94
COc1cc(Nc2nccc(NC3CC3)n2)cc(OC)c1OC	none
CCCN1C(=O)C(O)(CC(=O)c2ccccc2O)c2cc(Br)ccc21 (configuration not stated)	TEAD-YAP block 38
COc1cc(Nc2nc(Nc3cnccn3)nc3nc[nH]c23)cc(OC)c1OC	TEAD-YAP block 34, FBW7 act 4.5
Cc1ccc(/C=C/C(=O)C2C(=O)c3ccccc3C2=O)cc1	TEAD-YAP block 41
COc1cc(/C=C/c2ccc3cccc(OC(C)=O)c3n2)cc(OC)c1OC(C)=O	none
OCCNc1nc(N2CCOCC2)nc2c1ncn2-c1ccccc1	TEAD-YAP block 47.5
COc1ccc(/C=C(/NC(=O)c2ccccc2)C(=O)N/N=C/c2cccc(O)c2)cc1OC	none
CCc1ccc(/C(C)=N/N=C(N)N)cc1	TEAD-YAP block 34.6
CC1(C)CC(=O)C2=C(C1)Nc1ccccc1NC2c1ccc2c(c1)OCO2 (configuration not stated)	none
COc1cccc(C(=O)NNC(=O)c2ccc(Cl)cc2Cl)c1	none
O=c1oc2cc(O)ccc2cc1-c1nc(-c2cccs2)cs1	TEAD-YAP block 77
CCc1ccccc1-n1c(C)cc(/C=C2/C(=N)N3C=CSC3=NC2=O)c1C	TEAD-YAP block 62
O=C(Nc1ccc(Oc2ccccc2)cc1)c1ccc(F)c(S(=O)(=O)NCCc2ccccc2)c1	TEAD-YAP block 40
Fc1ccccc1-c1cn2c3c(nnc2n1)CCCC3	TEAD-YAP block 92.1
O=C(CSc1nc(-c2ccccc2)cc(C(F)(F)F)n1)N1CCOCC1	none
O=C(NCc1cccnc1)c1nn2c(C(F)(F)F)cc(-c3ccccc3)nc2c1Br	none
COc1cccc2sc(Nc3nnc(-c4ccccc4Cl)o3)nc12	TEAD-YAP block 46
COc1ccc(S(=O)(=O)N2c3ccc(C)cc3C(C)=CC2(C)C)cc1	TEAD-YAP block 62
O=C1NC2(CCN(Cc3cccs3)CC2)Oc2ccccc21	none
COc1cccc(C(=O)NC(c2ccccc2OC)c2cc(Cl)c3cccnc3c2O)c1 (configuration not stated)	TEAD-YAP block 41
O=C(c1cc(-c2cccs2)[nH]n1)N1CCN(c2ccccc2F)CC1	none
O=C(CCc1ccccc1)NC(=S)Nc1ccc(S(=O)(=O)N2CCOCC2)cc1	none
NS(=O)(=O)c1ccc(NC(=O)/C=C/c2ccc(F)cc2)cc1	none
Cc1ccc(N=c2c([N+](=O)[O-])nn(-c3cccc(Cl)c3)n2O)cc1	none
O=C1NC(=S)S/C1=C/c1cc(Br)c(Br)o1	MITF inh 50.6
O=C(C1=C(Nc2ccccc2)C(=O)N(c2ccccc2)C1c1ccc(Cl)cc1)c1ccccc1 (configuration not stated)	none
CCOc1ccc(/C=C2/SC(N3CCCC(C)C3)=NC2=O)c(OCC)c1 (configuration not stated)	none
CC(=O)Nc1sc2c(c1CN1CCN(c3ccccc3)CC1)CCCC2	none
COc1ccc(C2Oc3c(OC)cccc3C3CC(c4cccc(OC)c4)=NN32)cc1 (configuration not stated)	TEAD-YAP block 43.8
CCN1C(=O)c2cccc3c(N)ccc(c23)C1=O	MITF inh 57.0
O=C(COc1ccccc1Br)NC1CCCCC1	none
O=C(c1cccc(F)c1)N1CCC(Cn2cnc3ccccc32)CC1	none
COC(=O)c1c(N)sc(C(=O)Nc2cccc(Cl)c2C)c1C	TEAD-YAP block 69.2
Cc1ccc(NS(=O)(=O)CCOc2ccccc2)cc1F	TEAD-YAP block 39
Cc1cnc(Nc2cccc(N(C)C)c2)nc1NCCN(C(C)C)C(C)C	none
O=C(N/N=C/c1ccc(O)c(O)c1O)c1ccccc1-n1cccc1	MITF inh 56
CC(C)Oc1ccc(C(=O)Nc2cccc(F)c2)cc1	TEAD-YAP block 43
O=C1OC(c2cccc(Cl)c2)=N/C1=C\c1cccc(Cl)c1	none
Cc1n[nH]c(=O)nc1N/N=C/c1ccccc1Cl	none
CCc1ccccc1NC(=O)c1sc2nc3c(cc2c1N)C(=O)CCC3	TEAD-YAP block 54
CCCOc1ccc(C(=O)Nc2ccc(-c3nc4cc(C)ccc4o3)cc2)cc1	none
COc1ccc(N2CCN(Cc3ccsc3)CC2)cc1	MITF inh 67
O=C(N/N=C/c1ccc(O)cc1O)c1cc2ccccc2cc1O	TEAD-YAP block 67.0
Cc1ccc(-c2nnc(Cn3c(C)nc4ccccc43)o2)cc1	TEAD-YAP block 57.8
COC(=O)c1ccc(C)c(NS(=O)(=O)c2ccc(OC)c(Cl)c2)c1	TEAD-YAP block 41
CNC(=O)c1ccccc1Nc1cc(Nc2ccc(N3CCOCC3)cn2)ncc1C(F)(F)F	TEAD-YAP block 86
COc1cc(/C=N/NC(=O)c2cc(OC)c(OC)c(OC)c2)cc(OC)c1O	TEAD-YAP block 56.5
Cc1cc(C)n(-c2nc(-c3ccc(Br)cc3)cs2)n1	none
Oc1ccc(CCNc2nc(Nc3ccccc3)nc3c2ncn3Cc2ccc(C(F)(F)F)cc2)cc1	none
CCOCCCNC(=O)CCn1nc(-c2ccccc2OC)c2c(C)cc(C)nc21	none
CCc1ccc(C2CC(=O)NC(SCC(=O)OCc3ccccc3)=C2C#N)cc1 (configuration not stated)	none
NC(=O)c1sc2nc3c(c(-c4ccco4)c2c1N)CCC3	TEAD-YAP block 43.7
N#Cc1c(NC(=O)c2cc([N+](=O)[O-])ccc2Cl)sc2c1CCCC2	TEAD-YAP block 48.9
COc1ccc(CCNc2nc(NCc3cccnc3)ncc2C)cc1	TEAD-YAP block 40
CCNc1cc(C)nc(Nc2ccc(NC(=O)c3cc(OC)c(OC)c(OC)c3)cc2)n1	TEAD-YAP block 77
CC(=O)c1c(C)n(-c2ccc(N(C)C)cc2)c2ccc(O)cc12	TEAD-YAP block 40.2
O=C1C(=Cc2ccccc2I)C(=O)c2ccccc21	none
COc1ccc(NC(=O)COc2ccc(Cl)cc2)c([N+](=O)[O-])c1	none
COc1ccc(Cl)cc1NC1=C(Cl)C(=O)N(c2ccc(C)cc2)C1=O	TEAD-YAP block 45
NC(=O)c1ccc(NC(=O)COC(=O)c2cccs2)cc1	none

Screening results from PubChem.
